This is part of a sample that, as a whole, favours compounds with a hit. Of some 83,000 tested, about 20% had one in any assay.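 Cell lines were cultured in 96-well plates, exposed to a single compound concentration, and assessed for percent growth 48 hours later.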 Activity calls are given as the source filed them. Rule for the calls: active = growth percent below 10; inactive = the rest.

For the experiment, the system named is HL-60(TB) leukemia. Nature of the experiment: NCI-60 one-dose screen, 48 h (100 = growth as untreated, 0 = no growth, -100 = all killed). As to conditions: 10 µM unless noted.
Take `CCN(CC)CCCNc1cc(OC)cc2cccnc12`: the growth was 94.7% (inactive).

Consider `CCCCCCCCCCCCNC(=O)N[C@H](C(=O)N[C@H]1/C=C/OCCNC(=O)/C=C/[C@H](C(C)C)NC1=O)C(C)C`, for which the growth was 93.8% (inactive).

Regarding `COc1ccc(S(=O)(=O)N(C)c2oc(-c3ccc(Cl)cc3)nc2C#N)cc1`, the growth was 63.9% (inactive).

For the compound `O=C(Nc1ccccc1)c1ccco1`, the growth is 95.7% (inactive).

For the compound `CC(=O)OC1CC2C3CCC4C[C@@H](NC(=O)C=C(C)C)CC[C@]4(C)C3CC[C@]2(C)[C@H]1C(C)N(C)C` (stereo not given in full), the growth was -49.6% (active).

Regarding `COc1ccc(O)c(-c2cc(-c3ccccc3)c(C#N)c(=O)[nH]2)c1`, the growth is 112% (inactive).

As for `N#Cc1c(C#N)c(SSc2c(C#N)c(C#N)c(N)n2-c2ccccc2)n(-c2ccccc2)c1N`, the growth was 99.2% (inactive).

For `CCOC(=O)c1c(C)nc2c(c1N)C(=O)C(=O)N2CCc1ccc(OC)c(OC)c1`, the growth was 65.6% (inactive).

For the compound `COc1ccc(Nc2nc(N)nc3c2CCN(Cc2ccc(OC)cc2OC)C3=O)cc1`, the growth is 59.1% (inactive).

On to `O=C(Oc1ccc2c(c1)sc1nc(-c3ccccc3)[nH]c(=O)c12)C(F)(F)F`, for which the growth is 2.56% (active).

Regarding `COc1ccc2c(c1)/C(=C/c1cc(OC)c(OC)c(OC)c1)C(=O)N2C`, the growth is 3.32% (active).

Turning to `CCn1c(=O)n(C)c2c(=O)n(C)c(=O)n(C)c21`, the growth was 101% (inactive).

As to `COc1ccc(N=c2nc3sc4cc(Cl)ccc4n3c(N)c2C#N)cc1`, the growth was 119% (inactive).

As to `Cc1cc([C@@H](C)Nc2ccccc2C(=O)O)c2nc(N3CCOCC3)cc(=O)n2c1`, the growth was 26.7% (inactive).

For `O=C1CCC(C(=O)N/N=C/c2ccc([N+](=O)[O-])cc2)N1` (stereo not given), the growth is 96.7% (inactive).

Regarding `CN(C)CCOc1ccc(/C(=C(/CCCCCCCCCC[P+](c2ccccc2)(c2ccccc2)c2ccccc2)c2ccccc2)c2ccccc2)cc1`, the growth was -62.1% (active).

In the case of `O=c1nc(-c2ccccc2)c2cc(-c3ccc(C(F)(F)F)nc3)ccc2[nH]1`, the growth was 94.5% (inactive).

On to `CN(C)CCN=c1nc2c(c(N)n1-c1ccccc1)c(=S)n(-c1ccccc1)c(=S)n2-c1ccccc1`, for which the growth was 36.6% (inactive).

Turning to `COc1ccc(C2Nc3ncnc(N)c3N=C3c4ccccc4C(=O)C32)cc1` (stereo not given), the growth is 58.8% (inactive).

With `CNCCCNc1nc2ccccc2c2c(=O)c3cc(OC)ccc3sc12`, the growth is 56.2% (inactive).

In the case of `Cc1cccc(N=Nc2cccc(C)c2)c1`, the growth was 125% (inactive).

As for `C/C(=N\NC(=O)CSc1nc2ccccc2c(=O)n1CCc1ccc(S(N)(=O)=O)cc1)c1ccccn1`, the growth is 33.8% (inactive).

On to `CCCC1Cc2cc(-n3nc(C)c4c3CC(C)(C)CC4=O)cc(NC3CCC(O)CC3)c2C(=O)N1` (stereo not given), for which the growth is -8.17% (active).

As for `CN(C)CC1C(=O)O[C@H]2[C@H]1CC/C(COC(=O)c1cc3ccccc3[nH]1)=C\CC[C@@]1(C)O[C@@H]21` (stereo not given in full), the growth is -36% (active).

For `O=C1C(Cl)=C(Nc2cccc3cc4ccccc4nc23)C(=O)c2ccccc21`, the growth is 47.8% (inactive).

For the compound `CCOC(=O)CC(c1ccccc1)C(C#N)c1ccccc1` (stereo not given), the growth was 99.3% (inactive).

For the compound `O=C(c1ccccc1)C(Br)C(Br)c1cccc([N+](=O)[O-])c1` (stereo not given), the growth is -2.38% (active).

Consider `CC(CN)[C@@H]1CC[C@]2(CO)CC[C@]3(C)[C@H](CC[C@@H]4[C@@]5(C)CCC(N)C(C)(C)[C@@H]5CC[C@]43C)[C@@H]12` (stereo not given in full), for which the growth was 31.5% (inactive).

For the compound `COc1cc(-c2cc(-c3ccc(Nc4ncnc5cc(Cl)ccc45)cc3)nc(N3CCCCC3)n2)cc(OC)c1OC`, the growth is 91.6% (inactive).

For the compound `c1ccc(CCc2ccccc2-c2cc(-c3ccccc3)on2)cc1`, the growth is 76.2% (inactive).

Regarding `O=Cc1ccc(Cl)c(Cl)c1`, the growth is 106% (inactive).

For the compound `NS(=O)(=O)c1ccc(N2N=C(c3cccs3)CC2c2ccccc2O)cc1` (stereo not given), the growth was -25.9% (active).

For the compound `COc1cc(/C=C2\C(=O)N(CCCCn3c4ccccc4c(=O)c4ccccc43)c3ccccc32)cc(OC)c1O`, the growth was 53.5% (inactive).

Take `CCCCN(CCCC)CCCn1c(-c2ccccc2)ccc1-c1ccccc1`: the growth was 61.6% (inactive).

Take `O=C(/C=C/c1cccc(Nc2ccnc3cc(Cl)ccc23)c1)c1ccc(Cl)cc1`: the growth is 47.6% (inactive).

As for `COc1cc(/C=N/NC(=O)c2ccccc2Nc2cccc(C(F)(F)F)c2)cc(OC)c1OC`, the growth was -5.58% (active).

With `N#Cc1c(-c2ccccc2)[nH]c2ncc(-c3ccccc3)n2c1=O`, the growth is 97.1% (inactive).

As for `NCCCNc1nc2ccccc2c2c(=O)c3cc(C(F)(F)F)ccc3sc12`, the growth is -23% (active).

Turning to `O=C1CCC(C(=O)NN(c2ccccc2)c2ccccc2)N1` (stereo not given), the growth was -18.8% (active).

In the case of `CCCCCCN(C)Cc1ccc(OCCOc2ccc(CN(C)CCCCCC)cc2)cc1`, the growth was -43.4% (active).

Source of the values: PubChem BioAssay (NCI).
